# HEK293 viab: GF-AFC viability counterscreen for inhibitors of alpha-synuclein gene (SNCA) expression. 150,000 compounds, 0.12% hits. Potency, µM (series often up to 57.1 µM), for the others: at the highest dose activity change, negative = cytotoxicity, usual class: cytotoxic. HEK-293-SNCA-luc viability, GF-AFC fluorescence, 24 h;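 note: potency is the fitted concentration of half-maximal effect; 0% = DMSO-treated cells and -100% = medium-only wells without cells; nearly all actives have a fitted effect of over 30% in size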
#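 Cytotoxicity counterscreen: after 24 h compound treatment of genome-edited SNCA-luciferase HEK-293 cells, live-cell protease substrate GF-AFC read by fluorescence after 30 min; activity scaled between DMSO (0%) and medium-only (-100%), curves Hill-fitted.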
# KDM5B inhibitor: Primary screen for KDM5B Histone Demethylases FDH-coupled qHTS; Potency, µM (series often up to 57.7 µM), usual class: inhibitors; AID 1347165, 2019; 220,000 compounds, 2.6% hits; KDM5B demethylase, FDH-coupled NADH fluorescence (FDH is formaldehyde dehydrogenase); note: potency is the fitted concentration of half-maximal effect; 0% is about no effect; nearly all actives have a fitted effect of over 70% in size
#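 KDM5BΔAP (200 nM final) in 50 mM HEPES pH 7.5, 0.01% Tween-20 was preincubated 10 min at RT with compound over a concentration range. Substrate mix (H3K4me3 12.5 µM, α-KG 25 µM, Fe²⁺, ascorbate, NAD⁺, FDH) was added, and NADH fluorescence change over 30 min gave dose-response curves.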
# SNCA expr inh: Primary qHTS assay for inhibitors of alpha-synuclein gene (SNCA) expression | HEK-293 SNCA-luciferase knock-in, luminescence, 24 h | Potency, µM (series often up to 57.2 µM), for inactives: at the highest dose activity change, negative = inhibition, most hits filed as inhibitors | 140,000 compounds, 0.17% hits;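 note: potency is the fitted concentration of half-maximal effect; plate controls were DMSO cells for no effect and cell-free wells for full effect; nearly all actives have a fitted effect of over 45% in size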
# IP6K1 inh: Primary qHTS assay for small molecule inhibitors of Inositol hexaphosphate kinase 1 (IP6K1); 140,000 compounds, 0.81% hits; IP6K1 kinase, ADP-Glo luminescence, 2 h; stronger effect = lower value; activity change, % (series mostly up to about 58 µM); Inositol hexakisphosphate kinase 1 (Homo sapiens), Q92551; in the data active = activity change below about -25%; note: % is set by controls: 0 for no effect and ±100 for the full control effect
#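 ADP-Glo luminescence measures ADP made by human IP6K1 during a 2 h RT reaction with ATP/IP6 (mix at 1.3 mM/130 uM); top library doses 57.5 and 19.1 uM final.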
# * = called active by the depositor; i = inactive; ? = inconclusive; nt = no result given; [ ] = dose if it differs, or a comment. Shown are actives, neighbours in structure and some others; about 2.9% of the full set was active somewhere. Unless noted, calls come from the whole dose curve; as a rule, active = well fitted curve in the direction sought with a large enough effect; inconclusive = small, poorly fitted or top-dose-only effect, or another doubt; inactive = no such curve, though single readings can be large; an effect the other way counts as inactive or inconclusive.
SMILES,HEK293 viab,KDM5B inhibitor,SNCA expr inh,IP6K1 inh
CC1(COCC2CC2)COc2ccc(C(=O)N3CCOCC3c3cccc(F)c3)cc2N1 (centres undefined),0.8%[87.6 µM],35.5µM*,-26.1%[87.6 µM],13.6
O=C(c1ccncc1)N1CCCN(Cc2cccnc2)c2ccccc21,3.3%,i,44.0%,0.4
COC(=O)CNC(=O)c1ccc2nccn2c1,6.9%[87.6 µM],112µM*,12.5%[87.6 µM],-3.2
O=C(N[C@H](c1cccs1)C1CC(O)C1)c1cnn2cc(CCO)cnc12 (some centres undefined),-0.4%,14.1µM*,-21.8%,0.0
COCc1ccc2c(c1)c(OC(C)(C)C(=O)NC1CCC(O)CC1)nn2CCC(C)C (centres undefined),-11.8%[87.6 µM],31.6µM*,?,5.7
Cc1ccc(C2CC(=O)CC(c3ccc(C)cc3)C2(C#N)C(N)=O)cc1 (centres undefined),nt,i,nt,nt
O=C(c1ccc(-c2ncc3cnc(-c4ccccc4)cn23)cc1)N1CCS(=O)(=O)CC1,0.1%[87.6 µM],35.5µM*,6.1%[87.6 µM],-10.7
COc1ccccc1NC(=O)c1cc2c(N3CCSCC3)nc(C)cn2n1,3.1%,28.2µM*,-5.7%,5.0
CCOc1ccc(CC(=O)NC2CCN(c3cc(-c4ccc(F)cc4)[nH]n3)C2)cc1OCC (centres undefined),-21.9%,8.91µM*,-5.0%,0.9
Cc1ccc(S(=O)(=O)N2CCC(C(=O)OC(C)C(=O)N3CCCC3)CC2)cc1 (centres undefined),nt,i,nt,nt
CCOc1ccccc1CN1CCNC(=O)C1CC(=O)NCc1ccco1 (centres undefined),1.5%,?,-5.5%,-4.4
COc1ccc(CCNC(=O)C2CCCN(Cc3cccc(-c4ccc(F)cc4F)c3)C2)cc1 (centres undefined),-28.0%,nt,?,-14.4
Cc1ccccc1NC(=O)CCc1ccnc(N2CCCC2)c1,0.2%,28.2µM*,21.8%,8.0
O=C(NCc1nnc2ccc(-c3ccccc3)nn12)c1cccc(C(F)(F)F)c1,-19.0%,31.6µM*,-1.9%,10.5
CC1(COc2cccnc2)COc2ccc(C(=O)NCCOc3ccccc3)cc2N1 (centres undefined),?,31.6µM*,?,7.4
O=C(NCCN1CCN(C(=O)CCc2c[nH]c3ccccc23)CC1)c1ccco1,nt,i,nt,nt
O=C(CCCc1ccccc1)NCC(=O)N1CCN(c2ccccn2)CC1,1.5%,28.2µM*,3.7%,21.7
COC(=O)N(C)Cc1cccc(N2CCN(C(C)c3ccccc3)CC2)c1 (centres undefined),nt,nt,nt,5.8
CC1(C(=O)N2CCN(c3ccccn3)CC2)CCCCC(=O)N1 (centres undefined),3.7%,17.8µM*,-11.4%,5.0
Cc1cccc(-c2nc3cnccn3c2NCCC(=O)N2CCCCC2)c1,22.8%,28.2µM*,-0.5%,5.9
CC(C)(C)CC(=O)N1CCN2C(=O)c3cc(-c4ccc5c(c4)OCO5)ccc3NC(=O)[C@H]2C1,6.1%,?,?,6.3
Brc1ccc(C2=Nn3c(nnc3-c3cnccn3)SC2)cc1,nt,i,nt,nt
COc1ccc(CNC(=O)C2=CC(c3ccc(OC)c(OC)c3)=NS(=O)(=O)N2C)cc1,5.6%,i,8.9%,-9.7
O=C(N[C@H]1CO[C@H]2[C@@H]1OC[C@@H]2Nc1nccc(-c2cccs2)n1)c1ccccc1,?,35.5µM*,15.7%[87.6 µM],-8.9
CN1Cc2c(cc(N3CCOCC3)nc2-c2cnn(C)c2)C1=O,9.5%[87.6 µM],39.8µM*,97.2%[87.6 µM],15.3
CCOc1ccc(-c2ccnc(N3CCC(NC(C)=O)CC3)n2)cc1C(=O)O,-0.3%,31.6µM*,-2.6%,-7.7
COc1ccc(OC)c(NC(=O)c2cc3n(n2)CC(c2ccc4c(c2)OCO4)OC3)c1 (centres undefined),-2.0%,i,3.5%,-3.3
O=C(NC1CCN(c2cc(-c3cccs3)[nH]n2)CC1)c1ccc(F)c(F)c1,0.8%,i,-6.1%,16.2
O=C(Nc1cccc(F)c1)N1C[C@@H]2C[C@H](C1)c1ccc(-c3cccc(C(F)(F)F)c3)c(=O)n1C2,6.9%,28.2µM*,30.3%,9.7

# Screening data deposited in PubChem by National Center for Advancing Translational Sciences (NCATS).
